This passage reports Potency results from PubChem BioAssay AID540276 (National Center for Advancing Translational Sciences (NCATS), 2011).

The campaign covered roughly 300,000 compounds. About 5,400 (1.8%) were called active. Entries that show only a call come without a potency. Roughly 28% stayed inconclusive and do not appear here. This is one part of a sample in which actives are shown more often than they occur. The call rests on the fitted dose curve; tested in HEK293 cells.
Potency means the concentration at half of the fitted maximal effect.

The assay is described as follows: qHTS for inhibitors of binding or entry into cells for Marburg Virus. The following applies: Marburg virus pseudotyped entry inhibition, cell reporter; series mostly up to 37.8 µM. (In general: qHTS replaces the single test concentration by a dilution series.)
Consider `COc1ccc(OC)c(Cc2nnc(CCC(=O)NC3CCCC3)o2)c1`, for which the Potency result is “inactive”. Regarding `CC[C@]1(O)C(=O)OCc2c1cc1n(c2=O)Cc2cc3ccccc3nc2-1`, the Potency was 25.1 nM (active).

Turning to `CNN/C(N=Cc1ccc([N+](=O)[O-])s1)=N\S(=O)(=O)c1cc(C)c(Cl)cc1SCc1ccccc1`, the Potency entry is “inactive”. Regarding `COc1ccc(Cc2nnc(N/N=C/c3ccccc3O)[nH]c2=O)cc1OC`, the Potency was 3660 nM (active). With `c1ccc(C(CN2CCCCC2)c2ccccc2)cc1` the entry was “inactive”; with `COc1cccc(N(C(=O)CNC(=O)c2ccco2)C(C(=O)NC2CCCCC2)c2cccnc2)c1` (stereo unspecified), “inactive”; with `Cc1cccc(N=C2NN=C(c3c[nH]c4ccccc34)CS2)c1`, “inactive”. With `CC(=O)OC(C(=O)NC1CCCCC1)c1ccccc1` (stereo unspecified) the entry was “inactive”; with `c1ccc2c(c1)C(=NC1CCCCC1)NC2=NC1CCCCC1`, 5800 nM (active).

With `N/C(=N\OC(=O)Nc1ccc(Cl)c(Cl)c1)c1ncc(C(F)(F)F)cc1Cl`, the Potency result was “inactive”. Turning to `Cc1nn2c3cc(N4CCOCC4)ccc3nc2c2ccccc12`, the Potency entry is “inactive”.

Turning to `NC(CSC1(c2ccccc2)c2ccccc2-c2ccccc21)C(=O)O` (stereo unspecified), the Potency entry was “inactive”.

In the case of `O=C(Nc1cccc(Cl)c1N1CCOCC1)c1cccnc1`, the Potency result was “inactive”. In the case of `CC1CN/C(=C\C(=O)c2ccc(Br)cc2)C(=O)N1` (stereo unspecified), the Potency was 2240 nM (active). Take `COc1ccc(/C=C/C(=O)NC(=S)N2CCCC(C(N)=O)C2)cc1` (stereo unspecified): the Potency entry was “inactive”. In the case of `COc1cc(/C=N/NC(=O)c2ccc(N3CCCC3=O)cc2)ccc1O`, the Potency result was “inactive”. In the case of `CC(Oc1ccc(Br)cc1)C(=O)NCC(c1ccco1)N1CCCCC1` (stereo unspecified), the Potency entry is “inactive”. For `O=C(Cc1ccc(S(=O)(=O)N2CCOCC2)s1)NCCOc1ccccc1F` the value was “inactive”; for `CCn1nnc2cc(C(=O)Nc3ccc(C(=O)OC(C)C)cc3)ccc21`, “inactive”; for `COc1cc([C@H]2[C@@H]3C(=O)N(c4ccc(F)cc4)C(=O)[C@H]3ON2c2ccccc2)ccc1O`, “inactive”. With `CCCN(CCc1ccccc1)C1CCc2c(O)cccc2C1` (stereo unspecified) the figure was 15800 nM (active). `Cc1ccc2c(c1)N(C(=O)CCC(=O)NCc1ccccc1F)CC(C)O2` (stereo unspecified): the Potency result was “inactive”. Turning to `Cc1ccc(C)c(NC(=O)C(c2ccccc2)N2CCN(CC(=O)NC3CC3)CC2)c1` (stereo unspecified), the Potency result was “inactive”. With `CCCOC(=O)CSC1=C(C#N)[C@H](c2ccccc2OCC)[C@H](C#N)C(=O)N1`, the Potency result is “inactive”. `c1c2c(cc3sc(N4CCCCC4)nc13)OCCO2`: the Potency was 562 nM (active). Take `O=C(CSc1nnc(N2CCOCC2)n1-c1cccc(F)c1)N1CCN(c2ccccn2)CC1`: the Potency entry is “inactive”. Consider `O=C(NC1CCCC1)C(c1ccco1)N(C(=O)c1ccco1)c1ccc(F)cc1` (stereo unspecified), for which the Potency result is “inactive”. For `O=C(CSc1nc(C2CC2)nc2ccccc12)Nc1cccc(O)c1` the value was “inactive”.

For `COc1ccccc1NC(=O)COC(=O)CNC(=O)C1CCCCC1`, the Potency entry is “inactive”. On to `Cn1nnnc1SCC(=O)Nc1sccc1C(N)=O`, for which the Potency result is “inactive”. With `O=C1C2C3C=CC(C3)C2C(=O)N1c1ncc([N+](=O)[O-])s1` (stereo unspecified) the entry was “inactive”.
